# Results filed as inconclusive are left out. Values without a mark were called inactive. Calls of active or inactive are those of the source. The call rests on the fitted dose curve; in most records, active means well fitted inhibition curve with a large enough effect; inconclusive means small, poorly fitted or top-dose-only effect; inactive means flat fitted curve, though single readings scatter.
# Columns and labels:
# Test in all cases: Cytotoxic Profiling of Annotated Libraries Using Quantitative High-Throughput Screening (AID 1296008); further: nearly all actives have a fitted effect of over 60% in size
# Conditions in all cases: Five cell lines viability, CellTiter-Glo ATP luminescence, 48-72 h; max response: stronger effect = lower value
# HaCat = tested on: HaCat
# Outline: (§1)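 Cells exposed to compounds for 48 or 72 hr at 37 degrees Celsius. Viability read as ATP-coupled luminescence with CellTiter-Glo after 10 min at room temperature.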
# KB-3-1 = tested on: KB-3-1
# Outline: as §1
# NIH3T3 = tested on: NIH3T3
# Outline: as §1
# On the % scale 0 is the no-effect control and ±100 the full control effect; potency means the concentration at half of the fitted maximal effect.
smiles,measurement,setting,value
C=C(F)c1sc(CNCCCNc2cc(=O)c3ccccc3[nH]2)c(C)c1Br,max response,HaCat,-0.153%
same,Potency,KB-3-1,16.4 µM (active)
same,max response,NIH3T3,-1.77%
COc1cc2c(cc1OC)-c1[nH]nc(Nc3cccc(F)c3)c1C2,Potency,HaCat,0.0731 µM (active)
same,Potency,KB-3-1,0.164 µM (active)
same,Potency,NIH3T3,0.731 µM (active)
COC1C(=O)CCC2(CO2)C1(O)C1(C)OC1CC=C(C)C (configuration not stated),max response,HaCat,-2.7%
same,max response,KB-3-1,6.79%
same,max response,NIH3T3,-14.1%
CC(C)c1cc(C(=O)N2CC[C@@H](NC(=O)C3CC3)C2)n[nH]1,max response,HaCat,0.869%
same,max response,KB-3-1,2.09%
same,max response,NIH3T3,-14.5%
O=C(/C=C/c1ccc(O)cc1)OC1[C@H](O)CC(O)(C(=O)O)C[C@H]1O (some centres not stated),max response,HaCat,1.01%
same,max response,KB-3-1,2.34%
same,max response,NIH3T3,-9.08%
Cc1cc(C(N)=O)ccc1-n1c(CCC(=O)O)ccc1-c1ccc(-n2ccnc2)cc1,max response,HaCat,-1.63%
same,max response,KB-3-1,7.2%
same,max response,NIH3T3,-2.74%
C=CC1(C)C=C2CCC3C(C)(C)C(O[C@@H]4O[C@@H](CO)[C@H](O)[C@H]4O)CCC3(C)C2CC1O[C@@H]1O[C@H](C)[C@H](O)[C@H](O)[C@H]1O (some centres not stated),max response,HaCat,4.85%
same,max response,KB-3-1,-11.1%
same,max response,NIH3T3,-6.13%
C[C@@]12C[C@]3(O)O[C@H](O1)[C@]1(COC(=O)c4ccccc4)[C@H]3C[C@@]12O[C@@H]1O[C@H](CO)[C@@H](O)[C@H](O)[C@H]1O,max response,HaCat,-7.15%
same,max response,KB-3-1,8.38%
same,max response,NIH3T3,3.01%
CC1(C)CCCC2(C)C1CC=C1C(=O)OC(O)C12O (configuration not stated),max response,HaCat,3.25%
same,max response,KB-3-1,3.77%
same,max response,NIH3T3,0.868%
C=C1C[C@]23C[C@H]1CC[C@H]2[C@]1(C)CCC[C@@](C)(C(=O)O)[C@H]1[C@@H]3C(=O)O,max response,HaCat,-5.4%
same,max response,KB-3-1,0.882%
same,max response,NIH3T3,2.88%
CCC(C)C(=O)OC1CC(O)C23C4OCC5(C(O)CC2C1(C)C(O)O4)C3C(=O)C(O)C1(C)C(O)(c2ccoc2)CC2OC251 (configuration not stated),Potency,HaCat,4.85 µM (active)
same,Potency,KB-3-1,0.968 µM (active)
same,Potency,NIH3T3,3.06 µM (active)
C=C1CC[C@@H]2[C@@](C)(CO[C@@H]3O[C@H](CO)C(O)[C@H](O)C3O)[C@H](O)CC[C@@]2(C)[C@@H]1CC/C(C)=C/CO (some centres not stated),max response,HaCat,-3.82%
same,outcome,KB-3-1,inactive
same,max response,NIH3T3,-10.1%
CO[C@H]1C[C@@H]2CC[C@@H](C)[C@@](O)(O2)C(=O)C(=O)N2CCCC[C@H]2C(=O)O[C@H]([C@H](C)C[C@@H]2CC[C@H](n3cnnn3)[C@H](OC)C2)CC(=O)[C@H](C)/C=C(\C)[C@@H](O)[C@@H](OC)C(=O)[C@H](C)C[C@H](C)/C=C/C=C/C=C/1C,max response,HaCat,-3.38%
same,max response,KB-3-1,-0.0133%
same,max response,NIH3T3,0.445%
COc1c2c(c(C)c3c1C(=O)OC3)O[C@@]1(C)CCC3(C(C)(C)O)OC(=O)CC[C@]3(C)[C@H]1C2 (some centres not stated),max response,HaCat,-17.1%
same,outcome,KB-3-1,inactive
same,max response,NIH3T3,-21.1%
c1ccc(-c2ncc(CN3CCN(c4ncccn4)CC3)[nH]2)cc1,max response,HaCat,0.273%
same,max response,KB-3-1,-2.29%
same,max response,NIH3T3,-1.52%
C=C[C@H]1[C@H](O[C@@H]2O[C@H](CO)[C@@H](O)[C@H](O)[C@H]2O)OC=C(C(=O)OC)[C@H]1CCOC(=O)c1cc(O)c(O)c(O)c1,max response,HaCat,4.92%
same,outcome,KB-3-1,inactive
same,max response,NIH3T3,-1.02%
COc1cccc2cc3c(c(O[C@@H]4O[C@H](CO[C@@H]5O[C@H](CO)[C@@H](O)[C@H](O)[C@H]5O)[C@@H](O)[C@H](O)[C@H]4O)c12)C(C)OC3=O (some centres not stated),max response,HaCat,-3.49%
same,max response,KB-3-1,9.17%
same,max response,NIH3T3,0.0764%
C=CC(C)(C)c1[nH]c2ccccc2c1C[C@@H]1NC(=O)[C@H](Cc2c[nH]c3ccccc23)NC1=O,max response,HaCat,-3.54%
same,max response,KB-3-1,3.66%
same,max response,NIH3T3,0.0013%
CC(C)=CCC/C(C)=C/CC/C(C)=C/COC1OC(COC2OCC(OC3OCC(O)C(O)C3O)C(O)C2O)C(O)C(OC2OC(C)C(OC3OC(C)C(OC4OCC(OC5OC(C)C(O)C(O)C5O)C(O)C4O)C(O)C3O)C(O)C2O)C1O (configuration not stated),outcome,HaCat,inactive
same,max response,KB-3-1,6.01%
same,max response,NIH3T3,-0.843%
CCN1CCN(Cc2ccc(NC(=O)c3ccc(C)c(/C=C/c4cnc5[nH]ccc5c4OC)c3)cc2C(F)(F)F)CC1,Potency,HaCat,5.8 µM (active)
same,Potency,KB-3-1,18.4 µM (active)
same,Potency,NIH3T3,5.17 µM (active)
C[C@@H]1O[C@@H](OC[C@H]2O[C@@H](Oc3cc(O)cc4c3C(=O)C(O)(Cc3ccc(O)cc3)O4)[C@H](O)[C@@H](O)[C@@H]2O)[C@H](O)[C@H](O)[C@H]1O (some centres not stated),max response,HaCat,-8.78%
same,max response,KB-3-1,8.25%
same,max response,NIH3T3,2.04%
CC(C)(C)NS(=O)(=O)c1cncc(-c2cc(F)c3nc(N)nn3c2)c1,max response,HaCat,-25.2%
same,outcome,KB-3-1,inactive
same,max response,NIH3T3,3.5%
CC1(C)CC[C@@]2(C(=O)O[C@@H]3O[C@H](CO)[C@@H](O)[C@H](O)[C@H]3O)C(C1)C1=CCC3[C@@]4(C)CC[C@@H](O[C@@H]5O[C@H](C(=O)O)[C@@H](O[C@@H]6OC[C@@H](O)[C@H](O)[C@H]6O)[C@H](O[C@@H]6OC[C@](O)(CO)[C@H]6O)[C@H]5O)C(C)(C)C4CC[C@@]3(C)[C@]1(C)C[C@H]2O (some centres not stated),max response,HaCat,4.43%
same,outcome,KB-3-1,inactive
same,max response,NIH3T3,-2.09%
Cc1ccccc1C#Cc1ccc(CCC(=O)O)cc1,max response,HaCat,-15.6%
same,max response,KB-3-1,-11.6%
same,max response,NIH3T3,-10.2%
COc1cc2c(cc1O)[C@H](c1ccc(O[C@@H]3O[C@H](CO)[C@@H](O)[C@H](O)[C@H]3O)c(OC)c1)[C@@H](CO)[C@](O)(CO)C2,max response,HaCat,-2.06%
same,outcome,KB-3-1,inactive
same,max response,NIH3T3,2.92%
CC1=CCC2C(C)(C)CCC[C@]2(C)[C@@]12CC[C@](C)(CC(=O)O)O2 (some centres not stated),max response,HaCat,-3.64%
same,max response,KB-3-1,-6.84%
same,max response,NIH3T3,-1.28%
C=CCC1=C[C@]2(OC)[C@H](C)[C@@H](c3ccc(O)c(OC)c3)O[C@]2(OC)CC1=O,max response,HaCat,3.92%
same,max response,KB-3-1,5.23%
same,max response,NIH3T3,0.772%
CC(=O)OC1C[C@@]2(C)[C@@H](CC[C@@H](C)[C@]23Cc2c(O)cc4c(c2O3)CNC4=O)C(C)(C)[C@@H]1O (some centres not stated),max response,HaCat,4.03%
same,outcome,KB-3-1,inactive
same,max response,NIH3T3,1.15%
N#Cc1ccc(C(=O)N2CCC3(CC2)N=C(N)c2c(F)ccc(F)c2N3)cn1,max response,HaCat,2.01%
same,max response,KB-3-1,-9.49%
same,max response,NIH3T3,-5.13%
C=C(CO)C12OC1C1(C)C(=CC2=O)C(O)C(O)CC1C (configuration not stated),max response,HaCat,-9.32%
same,max response,KB-3-1,3.94%
same,max response,NIH3T3,-6.8%
CC1=CC2C(CC1OC1OC(CO)C(O)C(O)C1O)C(C)CC(=O)C2C(C)C (configuration not stated),max response,HaCat,-4.3%
same,outcome,KB-3-1,inactive
same,max response,NIH3T3,1.5%
Cc1ccc(-c2ccc3c(ccc4sc5c(c43)NC[C@@H](C)NC5=O)n2)cn1,max response,HaCat,-8.25%
same,outcome,KB-3-1,inactive
same,max response,NIH3T3,-0.392%
CC1CCC23COC(=O)C2=CC(O)CC3C1(C)CCC1=CC(O)OC1=O (configuration not stated),max response,HaCat,-7.3%
same,outcome,KB-3-1,inactive
same,max response,NIH3T3,0.229%
CCCCC1CCN(CCCC(=O)c2ccccc2C)CC1,max response,HaCat,-61.6%
same,max response,KB-3-1,-21.4%
same,max response,NIH3T3,-22.9%
